In the library only some 21% were active in any assay of this set; here they are far more common.
TDP1 cell noCPT = qHTS for Inhibitors of human tyrosyl-DNA phosphodiesterase 1 (TDP1): qHTS in cells in absence of CPT. Potency, µM (doses to about 46.2 µM), inactives show at the top dose activity change, negative = growth inhibition, hits mostly inhibitors. DT40 Tdp1-/- hTDP1 cells, no CPT, ATP luminescence, 48 h. 420,000 tested, 15% active. AID 686978, 2013; further: potency means the concentration at half of the fitted maximal effect; nearly all actives have a fitted effect of over 55% in size
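Growth kinetics read by CellTiter-Glo luminescence after ≥48 hr at 37 °C. Cells: DT40 Tdp1-/- stably carrying human TDP1, 400 per well, compound exposure in the absence of CPT (DMSO vehicle).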
DT40 TDP1 CPT = qHTS for Inhibitors of human tyrosyl-DNA phosphodiesterase 1 (TDP1): qHTS in cells in presence of CPT; chicken DT40 Tdp1-/-;hTDP1 cells + 20 nM CPT, ATP luminescence, 48 h; Potency, µM (doses to about 46.2 µM), inactives show top-dose activity change, negative = growth inhibition, hits mostly inhibitors; 420,000 tested, 12% active; further: potency means the concentration at half of the fitted maximal effect; nearly all actives have a fitted effect of over 55% in size
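Chicken DT40 Tdp1-/- cells stably complemented with human TDP1 were seeded at 400 cells/well in medium containing 20 nM camptothecin, exposed to pin-transferred compounds, and grown at 37 °C for at least 48 hr. Viability was read as ATP luminescence.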
RORg inh = qHTS for inhibitors of ROR gamma transcriptional activity; Drosophila S2 Gal4-RORgamma UAS-luciferase reporter, 20 h; Potency, µM (highest dose often 53.6 µM), for the others: at the highest dose activity change, negative = inhibition, most hits filed as inhibitors; 310,000 tested, 5.4% active; Nuclear receptor ROR-gamma (Mus musculus), P51450; further: potency means the concentration at half of the fitted maximal effect; nearly all actives have a fitted effect of over 60% in size
Target sequence (P51450 whole entry, looked up, the tested form may be a part): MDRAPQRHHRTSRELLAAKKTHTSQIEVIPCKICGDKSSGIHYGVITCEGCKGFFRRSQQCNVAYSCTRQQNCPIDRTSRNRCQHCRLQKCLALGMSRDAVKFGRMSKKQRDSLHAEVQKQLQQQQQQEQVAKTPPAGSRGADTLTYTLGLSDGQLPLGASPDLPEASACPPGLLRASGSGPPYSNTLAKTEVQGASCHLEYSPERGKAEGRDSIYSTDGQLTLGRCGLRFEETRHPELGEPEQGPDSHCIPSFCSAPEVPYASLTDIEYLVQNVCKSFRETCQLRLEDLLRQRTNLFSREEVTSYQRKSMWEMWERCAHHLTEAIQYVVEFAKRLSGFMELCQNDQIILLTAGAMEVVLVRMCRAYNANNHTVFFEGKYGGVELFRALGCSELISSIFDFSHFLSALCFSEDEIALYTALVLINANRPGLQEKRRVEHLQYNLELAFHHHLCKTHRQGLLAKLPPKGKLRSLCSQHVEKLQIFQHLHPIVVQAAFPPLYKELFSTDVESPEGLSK
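Using a luciferase readout, inhibitors were identified by reduced reporter activity in Drosophila cells coexpressing a copper-inducible Gal4–ROR gamma fusion and UAS-driven Photinus luciferase, incubated 20 hr after 700 uM copper sulfate.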
ELG1 DNA repair = qHTS screen for small molecules that inhibit ELG1-dependent DNA repair in human embryonic kidney (HEK293T) cells expressing luciferase-tagged ELG1; AID 504467, 2011; HEK293T ELG1-luciferase reporter, luminescence, 16 h; DNA damage induced by 5-fluorouridine; Potency, µM (series often up to 46.1 µM), for the others: top-dose activity change, negative = inhibition, most hits filed as inhibitors; 330,000 tested, 2.3% active; further: potency means the concentration at half of the fitted maximal effect; nearly all actives have a fitted effect of over 55% in size
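Overnight (16 hr) co-exposure of 2,000 cells/well to 5-fluorouridine and compound at 37 °C preceded detection. Luciferase was quantified via ONE-Glo luminescence; loss of signal denotes inhibition.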
IL-1B inflam inh = qHTS for Inhibitors of Inflammasome Signaling: IL-1-beta AlphaLISA Primary Screen; activity change, % at 57.5 µM; THP-1 LPS/ATP IL-1B secretion, AlphaLISA, 16 h; stronger effect = lower value; 360,000 tested, 4.7% active; in the data active means activity change below about -50%; inconclusive means mostly about -30% to -49%
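Secreted IL-1B measured by AlphaLISA bead assay after 16 h compound exposure of THP-1 cells; compounds (final up to 57.5 uM) added 1 h before LPS (250 ng/mL) and ATP (1.25 mM) stimulation; lower signal means less secretion.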
Gal4-VP16 FLuc = VP16 counterscreen qHTS for inhibitors of ROR gamma transcriptional activity; Drosophila S2 Gal4-VP16 UAS-luciferase, luminescence, 20 h; Potency, µM (top dose mostly 53.6 µM), for the others: top-dose activity, negative = inhibition, actives largely listed as inhibitors; 310,000 tested, 3.5% active; AID 2546, 2010;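 further: Gal4-VP16 expression switched on by copper sulfate through the metallothionein promoter; potency means the concentration at half of the fitted maximal effect; nearly all actives have a fitted effect of over 50% in size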
* marks the source's active call; other numbers are inactive results; ! = not active in a repeat; [ ] = dose if it differs, or a comment. Unless noted, the call rests on the fitted dose curve; in most records, active means well fitted curve in the direction sought with a large enough effect; inconclusive means small, poorly fitted or top-dose-only effect, or another doubt; inactive means no such curve, though single readings can be large; an effect the other way counts as inactive or inconclusive. On the % scale 0 is the no-effect control and ±100 the full control effect.

For C[C@@H]1CC[C@H]2[C@@H](C)C(=O)O[C@@H]3OC4(C)CC[C@@H]1C32OO4 (stereo partly specified) the results were RORg inh 0% and Gal4-VP16 FLuc -3%.
Screening Clc1ccc(C(Cl)(Cl)Cl)cc1Cl returned RORg inh -1% and Gal4-VP16 FLuc -4%.
ClC(Cl)=C(Cl)Cl was read as RORg inh -36% and Gal4-VP16 FLuc 1%.
Screening O=c1[nH]c(=S)n(-c2ccccc2F)c(O)c1C=NCCN1CCNCC1 returned TDP1 cell noCPT -11%, DT40 TDP1 CPT -7%, RORg inh -3%, ELG1 DNA repair 21%, IL-1B inflam inh -10 and Gal4-VP16 FLuc -15%.
COc1ccc(C(=O)NC(=S)NNC(=O)c2cccnc2)cc1 was read as TDP1 cell noCPT inconclusive, DT40 TDP1 CPT inconclusive, RORg inh 16µM*, ELG1 DNA repair -26%, IL-1B inflam inh 32 and Gal4-VP16 FLuc -13%.
CCN(CC)c1ccc(N=Cc2c(O)n(Cc3ccccc3)c(=O)[nH]c2=O)cc1 was read as TDP1 cell noCPT 9.2µM*, DT40 TDP1 CPT 16µM*, RORg inh -3%, ELG1 DNA repair inconclusive, IL-1B inflam inh 25 and Gal4-VP16 FLuc -17%.
Screening CC1=C2C3OC(=O)C(C)C3CC[C@@]2(C)C=CC1=O (stereo partly specified) returned TDP1 cell noCPT 4%, DT40 TDP1 CPT 7%, RORg inh -11%, ELG1 DNA repair 0%, IL-1B inflam inh 11 and Gal4-VP16 FLuc 19%.
Screening COC(=O)Cn1cc(/C=C2\C(=O)NC(=O)N(c3ccc(OC)cc3)C2=O)c2ccccc21 returned TDP1 cell noCPT 2.3µM*, DT40 TDP1 CPT inconclusive, RORg inh inconclusive, ELG1 DNA repair inconclusive, IL-1B inflam inh inconclusive and Gal4-VP16 FLuc 7%.
`NC(=O)c1cc(N2CC2)c([N+](=O)[O-])cc1[N+](=O)[O-]` gave TDP1 cell noCPT 0.037µM*, DT40 TDP1 CPT 0.15µM* and IL-1B inflam inh -5.
Screening CN1[C@@H]2CC[C@H]1CC(OC(=O)N1Cc3ccccc3NC1=O)C2 (stereo partly specified) returned RORg inh -13% and Gal4-VP16 FLuc 3%.
Cc1ccc2c(c1)C(c1ccccc1)=NCC(=O)N2C was read as TDP1 cell noCPT -21%, DT40 TDP1 CPT -15% and IL-1B inflam inh 0.
For CN(C)C/C=C(/c1ccc(Br)cc1)c1cccnc1 the results were TDP1 cell noCPT 12µM*, DT40 TDP1 CPT 30µM*!, RORg inh 4%, IL-1B inflam inh -20 and Gal4-VP16 FLuc -8%.
`O=C(Oc1ccccc1)c1cccc(COC(=O)c2cnccn2)c1` gave TDP1 cell noCPT -2%, DT40 TDP1 CPT -3%, RORg inh -35%, ELG1 DNA repair inconclusive, IL-1B inflam inh 3 and Gal4-VP16 FLuc inconclusive.
O=c1[nH]c(=S)[nH]c(O)c1/C=N/N1CCOCC1 was read as TDP1 cell noCPT -12%, DT40 TDP1 CPT -10%, RORg inh -6%, ELG1 DNA repair -3%, IL-1B inflam inh 0 and Gal4-VP16 FLuc 1%.
For Cc1nn(C)cc1/C=C1/CC2C3CC=C4CC(O)CCC4(C)C3CCC2(C)C1=O (stereo unspecified) the results were TDP1 cell noCPT inconclusive, DT40 TDP1 CPT 1% and IL-1B inflam inh 31.
Screening CC(C)OC(=O)C(O)(c1ccc(Cl)cc1)c1ccc(Cl)cc1 returned RORg inh -26% and Gal4-VP16 FLuc -3%.
For O=C(C1CCN(S(=O)(=O)N2CCOCC2)CC1)N1CCC2(CC1)OCCO2 the results were TDP1 cell noCPT -9%, DT40 TDP1 CPT -19%, RORg inh 6%, ELG1 DNA repair 10%, IL-1B inflam inh 11 and Gal4-VP16 FLuc -9%.
Screening Cc1ccn2nc(S(=O)(=O)Nc3c(F)cccc3F)nc2n1 returned TDP1 cell noCPT -5%, DT40 TDP1 CPT 9%, RORg inh -2%, ELG1 DNA repair 3%, IL-1B inflam inh 7 and Gal4-VP16 FLuc -21%.
COc1ccccc1N1CCN(C(=O)c2cc3c(-c4ccccc4F)nn(C)c3s2)CC1 was read as TDP1 cell noCPT 6.5µM* and DT40 TDP1 CPT inconclusive.
CC(=O)Nc1cc(-c2ccc(C(=O)NC3CC3)cc2)cn2c(-c3ccc(F)c(Cl)c3)cnc12 was read as TDP1 cell noCPT 15µM*, DT40 TDP1 CPT inconclusive and IL-1B inflam inh -12.
For O=C1N[C@@H](Cc2ccccc2)C(=O)N2[C@H]3Nc4ccccc4[C@@]3([C@]34C[C@H]5C(=O)N[C@@H](Cc6ccccc6)C(=O)N5[C@H]3Nc3ccccc34)C[C@@H]12 the results were TDP1 cell noCPT inconclusive, DT40 TDP1 CPT inconclusive and IL-1B inflam inh 0.
For Cc1ccc(C(=O)c2cn(CC(=O)Nc3ccc(C(C)C)cc3)c3nc(C)ccc3c2=O)cc1 the results were TDP1 cell noCPT 6.5µM* and DT40 TDP1 CPT 6.5µM*.
N#Cc1ncc(N=Cc2ccc(N(CCCl)CCCl)cc2)s1 was read as TDP1 cell noCPT 12µM*, DT40 TDP1 CPT 10µM* and IL-1B inflam inh 2.
O=C(CSc1ncnc2c1nnn2-c1ccc(F)cc1)NCC1CCCO1 (stereo unspecified) was read as TDP1 cell noCPT 21µM*, DT40 TDP1 CPT 15µM*, RORg inh inconclusive, ELG1 DNA repair inconclusive, IL-1B inflam inh inconclusive and Gal4-VP16 FLuc inconclusive.
COC(=O)C1=C(c2ccc(OC(F)(F)F)cc2)C[C@@H]2CC[C@H]1N2C(=O)NCc1cc(C)oc1C(F)(F)F was read as TDP1 cell noCPT 21µM*, DT40 TDP1 CPT inconclusive, ELG1 DNA repair 3% and IL-1B inflam inh 16.
Screening c1ccc(CN2CCNCC2)cc1 returned TDP1 cell noCPT -8%[166 µM] and DT40 TDP1 CPT 11%[166 µM].
`CCN(CC)Cc1c[nH]c2ccccc12` gave TDP1 cell noCPT 16µM*, DT40 TDP1 CPT 10µM*, RORg inh -9%, ELG1 DNA repair inconclusive, IL-1B inflam inh -25 and Gal4-VP16 FLuc -10%.

Compound activity as filed in PubChem BioAssay.
